USP30 inh: inhibitors of human USP30 deubiquitinase; hit rate 5.3% among 47,000; purified USP30, Ub-rhodamine cleavage fluorescence; inhibition, % at 25 µM
USP17 block: inhibitors of human USP17 deubiquitinase; A8MUK1; purified USP17, Ub-rhodamine cleavage fluorescence, 3 h; inhibition, % at 50 µM; hit rate 6.5% among 47,000; AID 1645855
Target sequence (A8MUK1 whole entry, looked up): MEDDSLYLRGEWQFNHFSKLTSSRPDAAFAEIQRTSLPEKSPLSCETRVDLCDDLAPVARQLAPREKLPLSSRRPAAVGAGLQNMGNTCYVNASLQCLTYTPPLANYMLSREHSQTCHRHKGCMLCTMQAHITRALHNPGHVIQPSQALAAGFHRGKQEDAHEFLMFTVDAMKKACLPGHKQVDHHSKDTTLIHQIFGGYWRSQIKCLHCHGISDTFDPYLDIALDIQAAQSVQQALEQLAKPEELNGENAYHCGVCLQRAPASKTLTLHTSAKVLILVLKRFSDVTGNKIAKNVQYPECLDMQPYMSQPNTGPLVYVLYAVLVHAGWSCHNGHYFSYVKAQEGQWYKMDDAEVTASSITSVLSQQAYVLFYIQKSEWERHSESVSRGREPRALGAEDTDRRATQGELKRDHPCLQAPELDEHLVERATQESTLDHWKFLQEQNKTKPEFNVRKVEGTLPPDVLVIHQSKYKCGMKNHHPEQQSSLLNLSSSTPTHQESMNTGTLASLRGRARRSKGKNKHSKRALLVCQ
USP28 block: blocks human USP28 ubiquitin-rhodamine cleavage; inhibition, % at 25 µM; hit rate 3% among 47,000; purified USP28, Ub-rhodamine cleavage fluorescence, 30 min; AID 1645857; Q96RU2
OTUD3 block: inhibitors of human OTUD3 deubiquitinase; Q5T2D3; hit rate 0.7% among 47,000; inhibition, % at 25 µM; purified OTUD3, Ub-rhodamine fluorescence, 2 h; AID 1645858
An asterisk follows results filed as active; nt = not tested or not shown. Shown are actives, neighbours in structure and some others; about 11% of the full set was active somewhere. No stated cut-off is given here; in the data, active means inhibition above about 30%; inactive means the rest.

SMILES	USP30 inh	USP17 block	USP28 block	OTUD3 block
Fc1ccccc1CSc1nnc(-c2ccccn2)n1Cc1ccco1	15	0	32*	5
Cc1cc(N2CCN(c3ncccn3)CC2)nc2ccc(NC(=O)Cn3nc([N+](=O)[O-])c(Br)c3C)cc12	68*	64*	42*	44*
O=C(CSc1nnc(C2CC2)n1Cc1ccccc1)Nc1ccc(N2CCCC2=O)cc1	29	44*	16	7
COC(=O)C(C)Sc1ncnc2c1nnn2-c1ccc(OC)cc1 (centres undefined)	nt	37*	nt	-5
Cc1nc2ccccn2c(=O)c1NC(=O)COc1ccc(Cl)cc1	14	-4	-8	-6
CCOCCCNC(=O)c1ccc(Cn2c(=O)[nH]c3cc(OCC)c(OCC)cc3c2=O)cc1	nt	11	nt	0
Cc1cccc(NC(=O)c2c(-c3c(F)cccc3Cl)noc2C)n1	nt	-1	nt	1
Cn1c(=O)n([C@@H](Cc2ccccc2)C(=O)N[C@@H](C(=O)O)c2ccc(O)cc2)c(=O)c2ccccc21	10	24	6	7
COc1ccc(CNC(=O)COc2ccccc2-c2nnc(-c3ccccc3)o2)cc1	-17	-6	-4	-3
Cc1cc(NC(=O)c2ccccc2F)ccc1-c1cc2ccccc2oc1=O	12	5	14	3
COc1ccc(-c2nnn(CC(=O)NCCc3ccccc3)n2)cc1OC	22	47*	12	5
CCC(=O)Nc1nc2cc(NC(=O)c3cc(OC)c(OC)c(OC)c3)ccc2s1	-130	-44	-23	-32
CCC(=O)Nc1ccc2c(c1)nc(CSc1nccc(C)n1)n2CC	6	-5	92*	-2
C=C1CCC2[C@](C)(CCC[C@]2(C)C(=O)OC)[C@H]1CCc1ccoc1CNC(CCSC)C(=O)O (some centres undefined)	-60	28	-15	-8
CC(=O)N1CCCC1c1nc(N)ncc1-c1ccc(C(F)(F)F)cc1 (centres undefined)	4	-6	-21	0
CS(=O)(=O)c1ccc2nc(N(Cc3ccccc3)C(=O)c3ccc4c(c3)CCCC4)sc2c1	-21	-4	-5	-1
CCOc1ccc(-c2nnc(SCC(=O)N3CCc4ccccc43)o2)cc1	1	0	-7	0
Cc1ncc(CN2CCOC(c3ccc(Nc4ncccn4)cn3)C2)s1 (centres undefined)	15	8	9	10
COc1ccc(-c2cc3nc([C@H](C)NC(=O)Cc4cc(F)ccc4F)nn3cn2)cc1	37*	40*	22	29
CCN1CCCC1CN(Cc1cc2cc(OC)ccc2[nH]c1=O)C(=O)NCc1ccccc1 (centres undefined)	-41	53*	-11	-24
CC1(C)Cc2nc3sc4c(=O)n(CC(=O)NCc5ccccc5)cnc4c3cc2CO1	-6	54*	-1	-1
O=C1NC2(CCN(S(=O)(=O)c3ccc(F)c(Cl)c3)CC2)Nc2ccccc21	-2	50*	-7	-3
O=C(c1ccc(F)cc1Cl)N1CCN(C(=O)c2cnn3ccccc23)CC1	16	2	14	15
CS(=O)(=O)N1CC(C(=O)Nc2ccccc2F)Oc2ccccc21 (centres undefined)	-6	-2	-5	-1
CCc1nnc(-c2nnc(NCCOc3ccccc3OC)c3ccccc23)o1	34*	20	8	11
SMILES	USP30 inh	USP17 block	USP28 block	OTUD3 block
Cc1cc(C(=O)Nc2ccc3nc(N4CCN(c5ncccn5)CC4)cc(C)c3c2)ccc1[N+](=O)[O-]	25	73*	1	-3
O=C(O)c1c(CNCc2cccs2)c2ccccc2n1Cc1cccc(F)c1	-2	47*	-12	0
O=C1CC(c2ccc(O)cc2)c2c(nc(-c3ccccc3)[nH]c2=O)N1 (centres undefined)	nt	35*	nt	0
O=S(=O)(c1ccccc1)N1CCCCCC1C1CCNCC1 (centres undefined)	nt	0	nt	1
O=C(NCc1ccc2c(c1)OCO2)c1cc([N+](=O)[O-])ccc1N1CCCCC1	33*	6	23	24
CC(C)C(=O)N1CCc2cc(-c3csc(NC(=O)CN4CCc5ccccc5C4)n3)ccc21	-106	23	-27	-33
O=C(Cn1cccc(S(=O)(=O)N2CCCCCC2)c1=O)Nc1ccc(F)cc1	5	42*	-18	-72
O=C(CSc1ncnc2c1oc1ccccc12)NC1CCCCC1	33*	11	11	14
CCOc1ccc(NS(=O)(=O)c2cc(C(=O)N3CCCC3)ccc2C)cc1	-1	0	-2	-1
CO/C1=C\C(C)=C/[C@@H](C)[C@@H](O)[C@@H](C)C/C(C)=C/C=C/[C@H](OC)[C@@H]([C@@H](C)[C@@H](O)[C@H](C)[C@@]2(O)C[C@@H](OC(=O)/C=C/C(N)=O)[C@H](C)[C@@H](C(C)C)O2)OC1=O	-2	56*	23	22
CCCCCCCCCCCCCCCc1cc(O)cc(O)c1C(=O)O	56*	89*	53*	36*
CCCN1CCCc2cc(CCNS(=O)(=O)c3cc(OC)ccc3OC)ccc21	-479	-93	-137	-105
COc1ccc(Cl)c(NC(=O)C2CC(=O)Nc3cc(-c4ccccc4)nn32)c1 (centres undefined)	22	57*	29	12
COc1ccc(CCNC(=O)c2cc(S(=O)(=O)N3CCOCC3)ccc2F)cc1OC	0	-10	-15	-4
Cc1cccc(NC(=O)c2ccc(COc3ccc4c(c3)CCC4)cc2)c1C	12	6	10	7
CC(C)NC(=O)N(Cc1cccnc1)Cc1cccs1	3	2	-5	-4
O=C(c1ccc(N2CCc3ccccc32)nn1)N1CCc2ccccc21	1	52*	-23	-22
O=C(Cn1c(=O)n(CC2CCC(C(=O)NC3CCCC3)CC2)c(=O)c2ccccc21)NCCC1=CCCCC1 (centres undefined)	40*	50*	2	22
COc1ccc(CC(=O)N2CCN(c3ccc(-n4cccn4)nn3)CC2)cc1	34*	11	26	2
O=c1[nH]c(CN2CCN(C(c3ccc(F)cc3)c3ccc(F)cc3)CC2)nc2ccccc12	-235	-56	-64	-55
Cc1sc(NC(=O)CN2CCCCCC2)nc1-c1ccc2c(c1)CCN2C(=O)C1CCCCC1	20	nt	5	9
O=c1[nH]c2ccc(S(=O)(=O)N3CCN(Cc4ccccc4)CC3)cc2[nH]1	-17	-12	17	4
OC(CN1CCN(c2ccc(F)cc2)CC1)c1ccc2c(c1)CCN2 (centres undefined)	61*	58*	17	13
O=C(Oc1ccc(-c2cnc3ccccc3n2)cc1)c1ccc(F)cc1	-2	65*	-4	0
N#Cc1ccc(NC(=O)Nc2cccn(Cc3ccccc3Br)c2=O)cc1	30*	81*	63*	45*
O=C(COc1nc2ccccc2nc1N1CCOCC1)Nc1ccc(F)cc1	38*	21	7	16
CCc1ccc(S(=O)(=O)Nc2ccc(-c3nnc(-c4ccccc4)o3)cc2)cc1	32*	27	33*	11
CCc1nc(CN2CCN(C3CCOCC3)CC(C(N)=O)C2)c(C)[nH]1 (centres undefined)	11	0	-1	-6
COc1cc(C(=O)N2CCC(O)(Cn3ccc4nc(-c5ccncc5)ccc43)CC2)ccn1	6	14	8	7
Cc1c(C(=O)Nc2cccnc2)oc2c1C(O)CC(C)(C)C2 (centres undefined)	-3	-6	-3	1

Screens deposited in PubChem BioAssay by Buhrlage Lab, Dana-Farber Cancer Institute and Novartis Institutes for BioMedical Research (Cambridge, Mass).
